High-throughput results (PubChem)
MEKK2mut PB1 HTS = signal of MEK5 binding to mutant human MEKK2 PB1 domain | percent response, % at 10 µM | AID 1530 | actives 0.35% (n = 290,000) | bead flow cytometry, Alexa488-MEK5 binding to MEKK2 mutant; in the data active = percent response above about 24%, passing the limit was not always enough
MEKK3 PB1 HTS = raises or lowers MEK5 binding to the human MEKK3 PB1 domain; Q99759; actives 1.4% (n = 290,000); bead-based flow cytometry, Alexa488-MEK5 binding to MEKK3; actives lie on both sides; 0 = blocked by unlabeled MEK5, 100 = vehicle; binding response (% of control), % at 10 µM;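 active = binding response more than 3 SD above or below the average of its plate-row segment, actives on both sides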;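 note: Alexa488 bead fluorescence after subtracting the streptavidin-only scavenger bead signal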
Target sequence (Q99759 whole entry, looked up, the tested form may be a part): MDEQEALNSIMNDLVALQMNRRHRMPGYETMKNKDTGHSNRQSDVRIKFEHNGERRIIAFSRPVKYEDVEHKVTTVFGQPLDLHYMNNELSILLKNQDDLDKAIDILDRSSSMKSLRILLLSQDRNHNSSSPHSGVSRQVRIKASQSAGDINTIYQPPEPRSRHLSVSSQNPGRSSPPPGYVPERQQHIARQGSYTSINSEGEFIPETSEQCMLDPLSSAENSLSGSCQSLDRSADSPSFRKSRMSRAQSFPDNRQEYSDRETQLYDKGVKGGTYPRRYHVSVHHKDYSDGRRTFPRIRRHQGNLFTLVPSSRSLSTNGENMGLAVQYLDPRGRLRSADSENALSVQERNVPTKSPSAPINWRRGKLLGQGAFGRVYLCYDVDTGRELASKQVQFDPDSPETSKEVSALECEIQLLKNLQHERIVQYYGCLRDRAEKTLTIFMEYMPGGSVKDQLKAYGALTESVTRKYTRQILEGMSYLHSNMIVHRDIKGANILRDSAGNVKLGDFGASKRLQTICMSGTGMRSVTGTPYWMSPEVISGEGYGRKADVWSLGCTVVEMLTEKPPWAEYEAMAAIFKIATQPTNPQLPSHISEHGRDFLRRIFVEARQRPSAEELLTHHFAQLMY
GRK2 inh = blocks RNA aptamer binding to human GRK2; actives 0.59% (n = 330,000); bead flow cytometry, FAM-aptamer displacement from GRK2; inhibition of aptamer binding, % at 10 µM;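 active = inhibition of aptamer binding above 40%, roughly 3 SD of noise, on plates passing a quality check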;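 note: median bead fluorescence of bound FAM aptamer so fluorescent compounds give negative values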
MEKK2wt PB1 HTS = raises or lowers MEK5 binding to wildtype human MEKK2 PB1 domain. Q9Y2U5. bead flow cytometry, Alexa488-MEK5 binding to MEKK2 WT; actives lie on both sides. binding response (% of control), % at 10 µM. actives 1.1% (n = 290,000). AID 1531; in the data active = binding response below about 67% or above about 130%
MEKK2wt confirm = raises or lowers MEK5 binding to wildtype human MEKK2, retest; shares compounds with MEKK3 PB1 HTS; bead flow cytometry, Alexa488-MEK5 binding to MEKK2 WT; actives lie on both sides; binding response (% of control), % at 10 µM; actives 2.4% (n = 5,900); AID 1892; in the data active = binding response below about 16% or above about 210%; inactive = in between
MEKK2mut confirm = signal of MEK5 binding to mutant human MEKK2, retest; shares compounds with MEKK3 PB1 HTS; bead flow cytometry, Alexa488-MEK5 binding to MEKK2 mutant; percent response, % at 10 µM; actives 2% (n = 5,900); in the data active = percent response mostly above about 71%, no sharp cut-off; inactive = mostly below about 38%;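 note: higher means compound restores mutant binding toward wildtype level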
MEKK3-MEK5 inh = MEKK3-MEK5 PB1 inhibition, single concentration confirmation; shares compounds with MEKK3 PB1 HTS; bead flow cytometry, Alexa488-MEK5 binding to MEKK3; hits give low values; binding response (% of control), % at 10 µM; actives 1.8% (n = 5,900);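 active = binding response below 72% of control, or above a set upper limit, though filed actives all read lower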;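 note: lower values mean stronger disruption of MEK5 binding to MEKK3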
Hits are given with their value; 0 = inactive; - = no result shown; + = active, no number; [ ] = another dose, or the depositor's remark. Sampled rows, rich in hits. Any-hit rate of the full collection: about 2.5%.

SMILES	MEKK2mut PB1 HTS	MEKK3 PB1 HTS	GRK2 inh	MEKK2wt PB1 HTS	MEKK2wt confirm	MEKK2mut confirm	MEKK3-MEK5 inh
CCN(c1ccccc1)S(=O)(=O)c1ccc(C(=O)N(CCCN(C)C)c2nc3c(C)cccc3s2)cc1	0	0	0	154	0	0	0
O=C(CCNC(=O)c1ccc(Br)cc1)NCc1ccco1	-	-	0	-	-	-	-
Cc1cccc(C(=O)N(Cc2nc3ccccc3c(=O)[nH]2)C2CCCCC2)c1	0	74[inhibitor]	0	0	0	0	0
Cc1oc(-c2cccc(Cl)c2)nc1CN1CCC(C(=O)NCc2ccco2)CC1	0	0	0	0	-	-	-
O=C(CCC(=O)c1ccccc1)Nc1ccc(C(=O)O)cc1	0	0	0	0	-	-	-
C#CCN1C(=O)C(O)(CC(=O)c2cccc(OC)c2)c2ccccc21 (stereo not drawn)	0	1.0[inhibitor]	0	1.0[inhibitor]	0	0	0
CCC(=O)N1CCN(c2nc3ccc(Br)cc3s2)CC1	0	0	0	0	-	-	-
Cc1nn(-c2ccccc2)c(C)c1/C=N/NC(=O)c1cccs1	0	133	0	0	0	0	0
COc1ccc(CN(C)C(=O)c2ccc(NS(=O)(=O)c3ccc(C)c([N+](=O)[O-])c3)cc2)c(OC)c1OC	-	-	0	-	-	-	-
COCc1ccc(CN2CCC(C(=O)Nc3cccc(-c4cscn4)c3)CC2)o1	0	0	0	0	-	-	-
O=C(C[n+]1cccc2ccccc21)c1ccc(NC(=O)c2ccccc2)cc1	-	37.0[inhibitor]	0	-	0	0	0
O=C(O)c1ccc(N2CC3CC(C2)c2cccc(=O)n2C3)c(NC(=S)Nc2ccc(Cl)cc2Cl)c1 (stereo not drawn)	0	65[inhibitor]	0	17[inhibitor]	0	0	0
Cc1ccc2nsnc2c1NC(=O)c1cccc([N+](=O)[O-])c1	0	134	0	0	0	0	0
CCOC(=O)c1c(NC(=O)c2ccc(C)cc2)sc2c1CC(C)(C)NC2(C)C	0	0	0	138	0	0	0
CCOc1ccc(Oc2c(/C=N/NC(=O)C3CC3)c(C)nn2-c2ccccc2)cc1	0	131	0	0	0	0	0
Cc1ccc(C)c(S(=O)(=O)N2CCN(CC(=O)Nc3sccc3C#N)CC2)c1	0	162	0	0	0	0	0
Cc1ccc(CNC(=O)Cc2ccc(-n3cccc3)cc2)cc1	0	0	0	0	-	-	-
Cn1nnnc1SCCNC(=O)C1CCC(=O)N(Cc2ccc(Cl)cc2)C1 (stereo not drawn)	0	0	0	0	-	-	-
CN1C(=O)C(CC(=O)N2CCN(C(c3ccccc3)c3ccccc3)CC2)N(C)C1=O (stereo not drawn)	0	1.0[inhibitor]	0	1.0[inhibitor]	0	0	0
CC1=C(C(=O)OC(C)C)C(C2CC=CCC2)NC(=O)N1 (stereo not drawn)	0	0.0[inhibitor]	0	-4.0[inhibitor]	0	0	0
COc1ccc(N=C2SC(C(=O)Nc3ccc(C(=O)O)cc3)CC(=O)N2Cc2cccs2)cc1 (stereo not drawn)	0	131	0	0	0	0	0
COc1ccc(C2c3[nH]c4ccccc4c3C[C@H]3C(=O)N(C4CCN(Cc5ccccc5)CC4)CC(=O)N23)c(OC)c1 (stereo partly drawn)	0	0	0	0	-	-	-
CCOC(=O)/C=C/c1nc(C(=O)OCC)c(C)c(=O)[nH]1	0	75[inhibitor]	0	0	0	0	0
CCn1c(CNC(=O)C(C)(C)C)nc2ccccc21	0	0	0	0	-	-	-
O=C(NCCc1ccccc1)c1cccc([N+](=O)[O-])c1	0	130	0	0	0	0	0
SMILES	MEKK2mut PB1 HTS	MEKK3 PB1 HTS	GRK2 inh	MEKK2wt PB1 HTS	MEKK2wt confirm	MEKK2mut confirm	MEKK3-MEK5 inh
O=c1[nH]c2ccc(NC(=S)Nc3ccccc3)cc2[nH]1	0	0	0	0	-	-	-
CN(C)C(=O)Cn1cnc2c(cnn2-c2ccc(F)cc2)c1=O	0	0	0	0	-	-	-
CCn1c(N2CCN(C(=S)NCC(C)C)CC2)nc2ccccc21	0	0	0	0	-	-	-
COc1ccc(SC[C@H](CC(C)C)N2CCN(C)CCC2=O)cc1	0	128.0	0	146.0	0	0	0
Cc1cccc(-n2c(SCC(=O)N3CC(=O)Nc4ccccc43)nc3ccccc3c2=O)c1	0	0	0	0	-	-	-
O=C(C1=C[C@H](c2ccc(C(F)(F)F)cc2)C[C@H](OCCCCO)O1)N1CCN(Cc2ccccc2)CC1	0	0	0	0	-	-	-
O=C(Nc1ccc(Cl)cc1)c1ccc(S(=O)(=O)N2CCOCC2)cc1	0	0	0	0	-	-	-
O=c1c2cc(N3CCOCC3)ccc2[nH]c(=S)n1CCN1CCCC1	0	0	0	0	-	-	-
Cc1cc2cc(CNC(=O)Nc3ccccc3)ccc2n1C	0	0	0	-4.0[inhibitor]	0	0	0
C/C=C(\C)C(=O)OC1c2c(ccc3ccc(=O)oc23)OC(C)(C)C1OC(C)=O (stereo not drawn)	0	0	0	0	-	-	-
CC1CCN(CCc2nc3cc(NC(=O)COc4ccccc4)ccc3n2C)CC1	0	0	0	0	-	-	-
CC(=O)Nc1ccc(Sc2ncnc3scc(-c4ccccc4)c23)cc1	0	128	0	0	0	0	0
CN(CC(=O)Nc1ccccc1Br)C(=O)c1sccc1-c1ccccc1	-	-	0	-	-	-	-
O=C(CCn1c(=O)c2cccn2c2ccccc21)Nc1ccc(F)cc1	0	0	0	0	-	-	-
Cn1nccc1C(=O)N(CCN1CCCCC1)CC1CCCN(C2CCCC2)C1 (stereo not drawn)	0	0	0	0	-	-	-
Cc1ccc(S(=O)(=O)NN)c(C)c1N1CCCC1=O	0	44.0[inhibitor]	0	0	0	0	0
Cc1ccc(NC(=O)CSc2ccc(-c3ccc4c(c3)OCO4)nn2)cc1F	0	132	0	0	0	0	0
O=C(Nn1c(O)c(C=C2N=c3ccccc3=N2)sc1=S)c1ccc(Cl)cc1	-	-	0	-	-	-	-
CCC(=O)NC(c1ccc(C)cc1)c1ccc2cccnc2c1O (stereo not drawn)	0	0	0	0	-	-	-
COCCn1nnnc1C(c1ccccc1OC)N1CCN(C(=O)c2ccco2)CC1 (stereo not drawn)	0	0	0	0	-	-	-
Cc1ccc(S(=O)(=O)N2CCN(C(=O)c3ccc(Br)o3)CC2)c(C)c1	0	0	0	0	-	-	-
N#C/C(=C/c1ccc(N2CCCCC2)o1)C(=O)Nc1ccc2ccccc2c1	206	148	-	210	0	0	0
N#Cc1cc([N+](=O)[O-])cnc1NCC(O)CO (stereo not drawn)	0	2.0[inhibitor]	0	2.0[inhibitor]	0	0	0
Cc1cc(C)c(COc2ccc(/C=N/n3c(C)n[nH]c3=S)cc2)c(C)c1	0	72[inhibitor]	0	0	0	0	0
O=C(Cn1nc(-c2ccccc2Cl)ccc1=O)Nc1ccc(Br)cc1	+	140.0	0	-	0	0	0
